High-throughput results (PubChem BioAssay)
Rows were chosen to be rich in hits. Some 18% of all compounds tested hit in one or more screens of this group.
TGFb inhibitor: blocks TGF-b signaling; HepG2 CAGA-GFP TGF-b/SMAD3 reporter, GFP fluorescence, 18 h; TGF-beta stimulated, 500 pg/mL final; Potency, µM (top dose mostly 46.1 µM), for the others: at the highest dose activity, negative = inhibition, hits mostly inhibitors; 1.2% of 410,000 active; AID 588855; note: potency is the fitted concentration of half-maximal effect; % is set by controls: 0 for no effect and ±100 for the full control effect; nearly all actives have a fitted effect of over 65% in size
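Per well, imaged GFP fluorescence of HEPG2 CAGA-GFP cells gives the signal; cells get compound, then TGF-beta (500 pg/mL final), 18 h at 37 degrees C; %Activity versus -TGF-beta and +DMSO controls.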
TDP1 block: TDP1 (human) enzyme inhibition; Q9NUW8; recombinant TDP1, AlphaScreen DNA substrate cleavage; Potency, µM (highest dose often 130 µM), for inactives: top-dose activity change, negative = inhibition, actives largely listed as inhibitors; 0.28% of 350,000 active; note: potency is the fitted concentration of half-maximal effect; % is set by controls: 0 for no effect and ±100 for the full control effect; nearly all actives have a fitted effect of over 40% in size
Target sequence (Q9NUW8 whole entry, looked up): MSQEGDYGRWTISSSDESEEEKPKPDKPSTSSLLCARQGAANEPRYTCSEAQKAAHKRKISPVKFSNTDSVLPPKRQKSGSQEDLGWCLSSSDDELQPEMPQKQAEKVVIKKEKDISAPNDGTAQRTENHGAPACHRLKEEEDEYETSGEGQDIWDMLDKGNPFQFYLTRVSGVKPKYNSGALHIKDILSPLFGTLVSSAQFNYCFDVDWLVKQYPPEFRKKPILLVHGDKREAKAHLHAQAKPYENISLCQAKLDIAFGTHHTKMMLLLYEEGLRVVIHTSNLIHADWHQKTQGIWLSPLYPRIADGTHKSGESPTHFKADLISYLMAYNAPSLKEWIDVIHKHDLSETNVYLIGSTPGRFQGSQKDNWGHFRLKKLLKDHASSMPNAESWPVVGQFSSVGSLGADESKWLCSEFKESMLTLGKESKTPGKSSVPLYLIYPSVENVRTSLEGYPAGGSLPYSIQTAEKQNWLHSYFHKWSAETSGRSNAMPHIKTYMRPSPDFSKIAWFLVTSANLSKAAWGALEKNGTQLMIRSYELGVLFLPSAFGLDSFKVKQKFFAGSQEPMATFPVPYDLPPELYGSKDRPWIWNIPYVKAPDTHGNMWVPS
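Tdp1 1 nM final; 15 min RT w/ cpd; substrate 15 nM, 5 min; beads 10 ug/ml, 10 min; AlphaScreen read. Neg ctrl: no enzyme.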
IL-1B inflam inh: inflammasome signaling inhibition, IL-1 beta readout | AID 743279 | THP-1 LPS/ATP IL-1B secretion, AlphaLISA, 16 h; active compounds read low | 4.7% of 360,000 active | activity change, % at 57.5 µM; in the data active = activity change below about -50%; inconclusive = mostly about -30% to -49%; note: % is set by controls: 0 for no effect and ±100 for the full control effect
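Secreted IL-1B measured by AlphaLISA bead assay after 16 h compound exposure of THP-1 cells; compounds (final up to 57.5 uM) added 1 h before LPS (250 ng/mL) and ATP (1.25 mM) stimulation; lower signal means less secretion.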
DT40 TDP1 no CPT: qHTS for Inhibitors of human tyrosyl-DNA phosphodiesterase 1 (TDP1): qHTS in cells in absence of CPT; 15% of 420,000 active; DT40 Tdp1-/- hTDP1 cells, no CPT, ATP luminescence, 48 h; Potency, µM (top dose mostly 46.2 µM), for inactives: top-dose activity change, negative = growth inhibition, hits mostly inhibitors; AID 686978, 2013; note: potency is the fitted concentration of half-maximal effect; % is set by controls: 0 for no effect and ±100 for the full control effect; nearly all actives have a fitted effect of over 55% in size
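Chicken DT40 Tdp1-/- cells stably complemented with human TDP1 were seeded at 400 cells/well with DMSO in place of 20 nM camptothecin. After compound pinning, cells grew at least 48 hr at 37 °C; viability read by CellTiter-Glo luminescence.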
HepG2 tox: kills HepG2 cells in TGF-b inhibitor counter-screen; Potency, µM (series often up to 46.1 µM), for inactives: at the top dose activity change, negative = cytotoxicity, actives largely listed as cytotoxic; HepG2 CAGA-GFP viability, ATP luminescence, 18 h; 0.76% of 410,000 active; note: potency is the fitted concentration of half-maximal effect
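CellTiter-Glo luminescence gave cytotoxicity after 18 hours at 37 degrees C. The cells were HepG2 CAGA-GFP in 1% FBS DMEM, stimulated with 500 pg/mL TGF-beta after compound addition. %Activity was normalised to no-cell wells (complete cell-killing) and DMSO (no toxicity), and curves were fitted and classified.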
TDP1 cell CPT: growth inhibition of DT40 Tdp1-/-;hTDP1 cells with camptothecin (screen for TDP1 inhibitors) | 12% of 420,000 active | chicken DT40 Tdp1-/-;hTDP1 cells + 20 nM CPT, ATP luminescence, 48 h | Potency, µM (series often up to 46.2 µM), for inactives: top-dose activity change, negative = growth inhibition, most hits filed as inhibitors; note: potency is the fitted concentration of half-maximal effect; % is set by controls: 0 for no effect and ±100 for the full control effect; nearly all actives have a fitted effect of over 55% in size
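Chicken DT40 Tdp1-/- cells stably complemented with human TDP1 were seeded at 400 cells/well in medium containing 20 nM camptothecin, exposed to pin-transferred compounds, and grown at 37 °C for at least 48 hr. Viability was read as ATP luminescence.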
An asterisk follows results filed as active; ! = not active in a repeat; [ ] = another dose, or the depositor's remark. Unless noted, calls come from the whole dose curve; as a rule, active = well fitted curve in the direction sought with a large enough effect; inconclusive = small, poorly fitted or top-dose-only effect, or another doubt; inactive = no such curve, though single readings can be large; an effect the other way counts as inactive or inconclusive.

O=C(NC1CCCCC1)C1CCN(C(=O)c2ccc(-c3ccccc3)cc2)CC1 was read as TGFb inhibitor 1.0%, TDP1 block 2.5%, IL-1B inflam inh 0.4, DT40 TDP1 no CPT -25.5%, HepG2 tox -1.4% and TDP1 cell CPT inconclusive.
Screening S=c1[nH]nc(Cn2c(-c3ccccn3)nc3ccccc32)n1-c1ccc2c(c1)OCCO2 returned TGFb inhibitor 8.5%, IL-1B inflam inh 22.7, DT40 TDP1 no CPT -20.5%, HepG2 tox -13.3% and TDP1 cell CPT 12.8%.
Screening Clc1ccc2ccccc2c1 returned TDP1 block 2.0%.
For O=C(O)CCC1NCC2CC1CN1CCCCC21 (stereo unspecified) the results were TDP1 block 5.7%[56.1 µM], DT40 TDP1 no CPT -2.5% and TDP1 cell CPT -10.0%.
`C=CC[C@@H](CC(=O)N(CCO)Cc1ccccc1)C(=O)NC[C@H](OC(=O)[C@@H](CC=C)CC(=O)OC(C)(C)C)c1ccccc1` gave TGFb inhibitor inconclusive, TDP1 block 0.4%, IL-1B inflam inh inconclusive, DT40 TDP1 no CPT -78.8%, HepG2 tox -10.3% and TDP1 cell CPT 20.6µM*.
`COc1ccc(NC(=O)c2cccn(Cc3ccc(Cl)cc3)c2=O)c(OC)c1` gave TGFb inhibitor -14.8%, TDP1 block -2.2%, DT40 TDP1 no CPT -26.7%, HepG2 tox -26.1% and TDP1 cell CPT inconclusive.
Screening C[C@@H]1CNC(=O)c2c(C(=O)Nc3ccc(CNC(=O)OC(C)(C)C)cc3)ncn21 returned TGFb inhibitor inconclusive, IL-1B inflam inh -12.3, DT40 TDP1 no CPT 9.2µM*, HepG2 tox -19.1% and TDP1 cell CPT 23.1µM*.
CCCCOCCCn1c(N)c(C(=O)OC(C)COC)c2nc3ccccc3nc21 (stereo unspecified) was read as TGFb inhibitor -5.8%, TDP1 block 1.0%[56.1 µM], IL-1B inflam inh inconclusive, DT40 TDP1 no CPT inconclusive, HepG2 tox -5.5% and TDP1 cell CPT inconclusive.
Screening O=C1C(Cl)=C(Cl)C(=O)C(Cl)=C1Cl returned DT40 TDP1 no CPT 2.91µM* and TDP1 cell CPT 4.61µM*.
`Cc1ccc(CN2CCSc3ccc(C(=O)N4CCC5(CC4)OCCO5)cc32)cc1` gave TGFb inhibitor -18.7%, TDP1 block 9.6%, IL-1B inflam inh inconclusive, DT40 TDP1 no CPT inconclusive, HepG2 tox -11.8% and TDP1 cell CPT inconclusive.
C=CCn1c(O)c(C(C)=NCc2cc(OC)cc(OC)c2)c(=O)[nH]c1=O was read as TGFb inhibitor -10.2%, TDP1 block 3.8%, IL-1B inflam inh 70.6, DT40 TDP1 no CPT 1.64µM*, HepG2 tox 7.08µM* and TDP1 cell CPT 4.11µM*.
`COC(=O)C[C@](O)(CCCC(C)(C)O)C(=O)O[C@@H]1C(OC)=CC23CCCN2CCc2cc4c(cc2[C@H]13)OCO4` (stereo partly specified) gave DT40 TDP1 no CPT 0.0094µM* and TDP1 cell CPT 0.0133µM*.
`O=C(CCCN1CCC(n2c(=O)[nH]c3ccccc32)CC1)c1ccc(F)cc1` gave TGFb inhibitor 2.3%, TDP1 block 10.3%[21 µM], IL-1B inflam inh -28.4, DT40 TDP1 no CPT inconclusive, HepG2 tox -24.2% and TDP1 cell CPT inconclusive.
`CCC(c1nnnn1-c1ccc2c(c1)OCCO2)N1CCC(n2c(=O)[nH]c3ccccc32)CC1` (stereo unspecified) gave TGFb inhibitor inconclusive, IL-1B inflam inh -19.9, DT40 TDP1 no CPT 9.2µM*, HepG2 tox -14.9% and TDP1 cell CPT 10.3µM*.
`CS(=O)(=O)N1CCC2(CC1)CN(Cc1ccncc1)C2` gave DT40 TDP1 no CPT 5.9% and TDP1 cell CPT 1.9%.
Screening COC(=O)C1=C(c2ccccc2)C[C@@H]2CC[C@H]1N2C(=O)NCc1ccc(F)cc1 returned TGFb inhibitor 5.6%, IL-1B inflam inh -16.0, DT40 TDP1 no CPT -19.0%, HepG2 tox 3.8% and TDP1 cell CPT -18.5%.
Screening CCCCn1c(NC(=O)c2ccc(Br)o2)c(C(=O)OCC)c2nc3ccccc3nc21 returned TGFb inhibitor -3.8%, TDP1 block 0.0%, IL-1B inflam inh -7.2, DT40 TDP1 no CPT 20.6µM*, HepG2 tox -18.9% and TDP1 cell CPT inconclusive.
For CCCC1=Nc2cc(C(=O)NC3CCC(C)CC3)ccc2Sc2ccccc21 (stereo unspecified) the results were TGFb inhibitor -18.5%, TDP1 block 0.0%[12.3 µM], DT40 TDP1 no CPT 4.11µM*, HepG2 tox 4.5% and TDP1 cell CPT 6.51µM*.
O=C(N[C@@H]1CN2CCC1CC2)c1cc(Cl)cc2[nH]cnc12 was read as TDP1 block 3.6%.
Screening COc1cccc(NC(=O)CSC2=Nc3ccccc3C3=NC(CCC(=O)NCCc4ccccc4)C(=O)N23)c1 (stereo unspecified) returned TGFb inhibitor -22.6%, TDP1 block 1.5%, DT40 TDP1 no CPT 20.6µM*, HepG2 tox -26.7% and TDP1 cell CPT 20.6µM*.
Screening CCCCn1c(NS(=O)(=O)c2ccccc2)c(C(=O)OCC)c2nc3ccccc3nc21 returned TGFb inhibitor -12.4%, TDP1 block 0.0%, IL-1B inflam inh -22.7, DT40 TDP1 no CPT 20.6µM*, HepG2 tox -9.8% and TDP1 cell CPT inconclusive.
ClC1=C(Cl)C(Cl)=C(Cl)C1=C/C=C/c1ccccc1 was read as TGFb inhibitor -2.0%, TDP1 block 8.2%, IL-1B inflam inh 12.9, DT40 TDP1 no CPT 3.26µM*, HepG2 tox -2.0% and TDP1 cell CPT 5.17µM*.
For C[C@]12CC[C@@H]3c4ccc(O)cc4C[C@@H](CCCCCCCCCS(=O)CCCC(F)(F)C(F)(F)F)[C@H]3[C@@H]1CC[C@@H]2O (stereo partly specified) the results were DT40 TDP1 no CPT inconclusive and TDP1 cell CPT -40.0%.
